# TMEM16A inh = inhibitors of mouse TMEM16A calcium-activated chloride channel. HEK293 TMEM16A/YFP iodide influx fluorescence, ionomycin. normalized B-score (activity score, 25-100; higher = stronger inhibition) at 10 µM. hit rate 1.2% among 310,000. AID 588511;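 active = ratio plate-corrected score three or more library SD toward inhibition, starting fluorescence score within five deviations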;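 note: score derived from kinetic fluorescence span divided by baseline fluorescence per well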
# KCNK3 inh = human KCNK3 channel inhibition, primary screen | hit rate 0.84% among 340,000 | B-score at 10 µM | CHO-KCNK3 thallium flux, FluxOR fluorescence; active compounds read low;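 active = B-score under library mean minus 4 SD, starting fluorescence ratio at most library mean plus 5 SD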;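 note: more negative B-score means stronger inhibition of thallium flux through KCNK3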
# TMEM16A act = activators or potentiators of mouse TMEM16A chloride channel; Q8BHY3; HEK293 TMEM16A/YFP-H148Q/I152L, iodide quench fluorescence; active compounds read low; B-score at 10 µM; hit rate 0.3% among 340,000; AID 623877;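 active = fluorescence-ratio B-score plate-corrected deviation score at least 3 library SD below zero, with starting fluorescence score within 5 deviations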;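 note: channel opened by trigger with iodide after compound preincubation; score built on the fluorescence ratio of max minus min over baseline; more negative score means more quench and so TMEM16A activation or potentiation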
# Kir21 block = Kir2.1 (mouse) channel inhibition; HEK293-Kir2.1, FluxOR thallium flux fluorescence; active compounds read low; hit rate 0.85% among 310,000; B-score at 10 µM; P35561; AID 1672;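 active = fluorescence ratio B-score at or below minus 3 SD of library scores, with starting-brightness B-score within 2 SD, cut at about -4.2 in these data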;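 note: channel flux triggered by added potassium and thallium sulfate stimulus; B-score of peak minus minimum fluorescence over baseline after thallium stimulus; more negative B-score means stronger Kir2.1 block with less thallium influx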
# KCNK9 inh-1 = inhibitors of human KCNK9 two-pore domain potassium channel. HEK293 KCNK9, FluxOR thallium flux fluorescence; active compounds read low. AID 488922. B-score at 10 µM. hit rate 1.2% among 310,000. Q9NPC2;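 active = ratio B-score over 3 SD below the library mean, with starting fluorescence within 5 SD of its mean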;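 note: negative B-score means less thallium flux so channel inhibition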
# Target sequence (Q9NPC2 whole entry, looked up, the tested form may be a part): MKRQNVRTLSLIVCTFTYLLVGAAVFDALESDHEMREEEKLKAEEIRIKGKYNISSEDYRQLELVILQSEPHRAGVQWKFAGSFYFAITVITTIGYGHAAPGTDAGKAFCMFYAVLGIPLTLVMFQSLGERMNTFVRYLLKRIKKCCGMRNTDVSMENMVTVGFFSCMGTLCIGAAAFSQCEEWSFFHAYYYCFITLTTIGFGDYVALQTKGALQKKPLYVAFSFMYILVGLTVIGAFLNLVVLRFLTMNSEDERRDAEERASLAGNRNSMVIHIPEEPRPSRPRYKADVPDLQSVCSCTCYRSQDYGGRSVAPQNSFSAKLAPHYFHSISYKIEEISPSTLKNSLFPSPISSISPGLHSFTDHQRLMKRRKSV
# hERG inh = counter-screen for Kir2.1 inhibitors: effect on human hERG. hit rate 20% among 320. shares compounds with Kir21 block. hERG-expressing cells, thallium flux. AID 2236. inhibition, % at 10 µM;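 note: host cells are CHO cells stably expressing hERG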
# KCNK9 inh-2 = selectivity of Kir2.1 inhibitors: effect on human KCNK9; shares compounds with Kir21 block; inhibition, % at 10 µM; KCNK9-expressing cells, ion flux inhibition; hit rate 5% among 320
# Kir2-1 patch inh = mouse Kir2.1 inward rectifier channel inhibition | Kir2.1 cells, automated patch-clamp current inhibition | shares compounds with Kir21 block | AID 463252 | inhibition, % at 25 µM | hit rate 71% among 320
# The depositor's hits bear a star; i = inactive; . = not tested or not shown. Sampled rows, rich in hits. Any-hit rate of the full collection: about 3.5%. Unless noted, the rule behind the calls is not given here.
SMILES,TMEM16A inh,KCNK3 inh,TMEM16A act,Kir21 block,KCNK9 inh-1,hERG inh,KCNK9 inh-2,Kir2-1 patch inh
CCOc1cc(S(=O)(=O)NCc2ccc3c(c2)OCO3)c(C)cc1C,i,i,i,-6.58*,i,i,i,10.5%*
c1ccc(COc2ccc(OCCCNC3CCCC3)cc2)cc1,i,i,i,-8.8*,i,47.0%*,i,26.0%*
CSc1nc2ccccc2n1Cc1c(Cl)cccc1Cl,i,i,i,-0.33,i,.,.,.
CCCCN1CCc2c1nc1ccc(Br)cc1c2N,i,i,i,-11.2*,i,i,i,12.5%*
CCC1CN(C(=O)N2CCC(C(=O)NCc3ccco3)CC2)c2cc(C)ccc2O1 (configuration not stated),i,i,i,-0.12,i,.,.,.
CN(C)c1ccc(C(=O)c2ccc(O)cc2O)cc1,i,i,i,4.75,i,i,i,i
Nc1nc(C2CCCN2S(=O)(=O)c2ccc(Cl)cc2)cs1 (configuration not stated),i,i,i,-6.57*,i,i,i,13.9%*
COc1ccc(NC(=O)NNC(=O)C(C)Oc2ccc3ccccc3c2)cc1 (configuration not stated),i,i,i,0.01,i,.,.,.
O=C(Nc1ccccc1)C1=C[C@@H](C2CCCCC2)C[C@@H](OCCCCO)O1,i,i,i,1.9,i,.,.,.
COc1cc(NS(=O)(=O)c2ccc(Nc3nc(-c4ccccc4)cs3)cc2)nc(OC)n1,i,i,i,3.56,i,i,i,i
Cc1nc2ccccn2c1C(=O)Nc1ccc(Cl)cc1,i,i,i,-1.09,i,.,.,.
COCCCNC(=O)N1c2ccccc2Sc2ccccc21,i,i,i,-3.34,i,.,.,.
Cc1ccc(S(=O)(=O)NC(C)c2ccccc2)cc1[N+](=O)[O-] (configuration not stated),i,i,i,-7.99*,i,i,i,29.9%*
CCNC(=O)C12CCC(C)(C(=O)O1)C2(C)C (configuration not stated),i,i,i,0.05,i,.,.,.
O=[N+]([O-])c1ccc(Sc2nccn2Cc2ccccc2)c([N+](=O)[O-])c1,i,i,i,-7.19*,i,i,i,34.7%*
CCCCN1C(=O)C(=Nc2cccc3cnccc23)c2ccccc21,i,i,i,-7.46*,-7.18*,i,i,i
CN(C)CCOCCOc1ccc(Cl)cc1C(C)(C)C,i,i,i,-6.05*,i,47.0%*,i,36.9%*
CC(C)Oc1ccccc1NC(=O)CSc1nc2ccccc2c(=O)n1C,i,i,i,-8.86*,i,i,i,9.9%*
COc1cccc(C(C)NC(=S)NCc2ccc(F)cc2)c1 (configuration not stated),i,i,i,-6.82*,i,i,31.0%*,43.3%*
Cc1cc(NC(=O)c2cc(-c3ccccn3)nc3ccc(Br)cc23)no1,i,i,i,0.04,i,.,.,.
O=C(NCc1cccc2[nH]ccc12)C1CCC(=O)N(CCc2ccccc2)C1 (configuration not stated),i,i,i,0.73,i,.,.,.
CCn1c(CSc2nc3ccccc3s2)nnc1SCC(=O)OC(C)(C)C,i,i,i,-8.65*,i,i,i,30.9%*
Cc1ccccc1OCCSc1nnc(C)n1-c1ccccc1,i,i,i,-6.66*,i,i,i,53.8%*
CCOC(=O)c1cnc2ccc(C(=O)OC)cc2c1Nc1ccc2c(c1)OCCO2,i,i,i,0.03,i,.,.,.
Cc1ccc(NC(=O)COc2ccccc2CNC(C)(C)CC(C)(C)C)cc1,i,i,i,-6.32*,i,50.0%*,37.0%*,i
SMILES,TMEM16A inh,KCNK3 inh,TMEM16A act,Kir21 block,KCNK9 inh-1,hERG inh,KCNK9 inh-2,Kir2-1 patch inh
COc1ccc(F)cc1S(=O)(=O)N1CC(C)CC(C)C1 (configuration not stated),i,i,i,-6.23*,i,i,i,36.9%*
CN1CCC(N(C)C(=O)c2cc(=O)c3ccccc3o2)CC1,i,i,i,-0.06,i,i,i,i
COc1ccc(C(CCNC(C)c2ccccc2)C(C)C)cc1 (configuration not stated),i,i,i,-10.6*,i,i,i,2.7%*
CCOC(=O)C1CCN(Cc2c(O)ccc3ccccc23)CC1,i,i,i,-7.63*,i,i,i,4.0%*
COC(=O)C1=C(C)N(Cc2ccccc2)C(=NCCc2ccccn2)N[C@H]1c1cccc(F)c1,i,i,i,-6.72*,i,i,i,3.0%*
Cc1ccc(SCC(=O)NCC2CCCO2)cc1 (configuration not stated),i,i,i,0.05,i,.,.,.
CCc1ccc(Nc2n[n+](-c3ccccc3)c(/C=C/c3ccccc3)s2)cc1,i,.,.,-7.65*,i,68.0%*,i,i
Nc1nc(-c2cccs2)c(CC(=O)O)s1,i,i,i,-0.53,i,.,.,.
NC(=O)c1ccccc1NC(=O)COC(=O)CSCc1cccc(Cl)c1,.,i,i,.,.,.,.,.
CC(NS(=O)(=O)c1ccc(Br)s1)c1ccccc1 (configuration not stated),i,i,i,-7.42*,i,i,i,43.7%*
O=S(=O)(c1ccccc1F)N1CCCc2ccccc21,i,i,i,-6.13*,i,i,i,32.5%*
CC(C)CN(C(=O)COC(=O)c1ccc2c(c1)OCO2)c1c(N)n(Cc2ccccc2)c(=O)[nH]c1=O,i,i,i,-1.53,i,.,.,.
Cc1ccc(S(=O)(=O)CCCS(=O)(=O)c2ccc(C)cc2)cc1,i,i,i,-5.72*,i,i,i,17.3%*
CCn1c(COc2cccc(C)c2)nc2ccccc21,i,i,i,-0.37,i,.,.,.
CC(C)c1cc(C(N)=O)c(NC(=O)c2cccc(COc3ccc(Cl)cc3)c2)s1,i,i,i,0.7,i,.,.,.
C=CCNc1nc(S(=O)Cc2ccc(C)cc2)nc2c1CCCC2 (configuration not stated),i,i,i,-1.75,i,.,.,.
CCCn1ncc(CN2CCC(n3nccc3NC(=O)CCc3ccccc3)CC2)c1C,i,i,i,-0.15,i,.,.,.
Cc1ccc2nc(CCCc3nc4ccc(C)cc4[nH]3)[nH]c2c1,.,i,i,-8.55*,i,i,i,i

# Screening results (PubChem BioAssay)
